These results are taken from article PMC5540273 (PLoS ONE, 2017).

Test systems include MAPKAPK5; MARK1; MARK2; MARK3; MARK4; MAST1; MELK; MERTK; MET; MKK7; MKNK1; MKNK2.
Common to all, as to conditions: concentration: 1 μM,replicates: in singlicate; n = 1
In another experiment the test system is T1, MEK1.
T1 construct: gene MAP2K1

A further experiment has as its system T2, MEK2.
T2 construct: gene MAP2K2

The test system of the next experiment is T3, MEK3.
T3 construct: gene MAP2K3

The next experiment relates to T4, MEK4.
T4 construct: gene MAP2K4

The next experiment relates to T5, MEK5.
T5 construct: gene MAP2K5

The next experiment deals with T6, MEK6.
T6 construct: gene MAP2K6

Another experiment concerns T7, MINK.
T7 construct: gene MINK1

For a further experiment, the system named is T8, MLCK.
T8 construct: gene MYLK3
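Further: KINOMEscan kinase panel screen.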

Turning to `CC(C)S(=O)(=O)N1CCN(Cc2ccc3c(c2)nc(NC(=O)c2ccsc2)n3C[C@H](O)c2ccccc2)CC1` [GW635815], the “%Inh” value is 0% in the experiment on MAPKAPK5; 6% in the experiment on MARK1; 34% in the experiment with MARK2; 43% in the experiment on MARK3; 18% with MARK4; 0% with MAST1. For the same molecule, the “%Inh” value in the experiment on MEK1 was 0%; in the experiment with MEK2, 0%; in the experiment with MEK3 it was 0%; in the experiment on MEK4, 9%; in the experiment on MEK5, 91.9%; with MEK6, 0%. Besides, the “%Inh” value in the experiment on MELK stood at 28%; with MERTK, 83%; in the experiment with MET it was 20%; in the experiment with MINK, 60%; in the experiment on MKK7, 0%; in the experiment on MKNK1 it was 7%. Also, the “%Inh” value with MKNK2 and in the experiment on MLCK was 0% each time.

Turning to `Cc1ccc2c(-c3ccnc(Nc4ccc(C(F)(F)F)cc4)n3)cnn2n1` [GW819776], the “%Inh” value in the experiment on MAPKAPK5 is given as 0%; in the experiment on MARK1, 17%; in the experiment with MARK2, 0%; in the experiment with MARK3 it was 0%; in the experiment with MARK4 it was 32%; in the experiment on MAST1, 41%. Moreover, the “%Inh” value in the experiment with MEK1 came out at 32%; in the experiment on MEK2 it was 40%; with MEK3, 90.7%; with MEK4, 63%; in the experiment with MEK5, 33%; with MEK6, 13%. In addition, the “%Inh” value in the experiment with MELK is on record as 0%; in the experiment on MERTK it was 26%; in the experiment with MET, 5%; with MINK, 18%; with MKK7, 0%; in the experiment on MKNK1 it was 0%. The “%Inh” value in the experiment on MKNK2 and with MLCK was 0% throughout.

On to `CN(c1ccccc1CNc1nc(Nc2ccc3c(c2)CC(=O)N3)ncc1C(F)(F)F)S(C)(=O)=O`, for which the “%Inh” value stood at 0% with MAPKAPK5; 53% in the experiment with MARK1; 37% with MARK2; 80% in the experiment with MARK3; 67% in the experiment with MARK4; 0% with MAST1. The “%Inh” value was found to be 1% in the experiment on MEK1; 0% with MEK2; 93.1% with MEK3; 84% in the experiment with MEK4; 17% in the experiment with MEK5; 93.9% with MEK6. Further, the “%Inh” value with MELK is on record as 94.3%; in the experiment on MERTK, 97.3%; with MET, 86%; in the experiment with MINK, 48%; in the experiment with MKK7 it was 0%; with MKNK1, 0%. Besides, the entries for the “%Inh” value with MKNK2 and in the experiment on MLCK were 0% and 43%, respectively.

As for `Cn1cc(-c2cccc3c(N)c(C(N)=O)nnc23)cn1`, the “%Inh” value with MAPKAPK5 is listed as 0%; in the experiment on MARK1, 0%; with MARK2, 27%; with MARK3, 0%; with MARK4 it was 18%; in the experiment on MAST1, 17%. Further, the “%Inh” value with MEK1 was 5%; with MEK2 it was 21%; in the experiment on MEK3 it was 60%; in the experiment with MEK4, 19%; in the experiment with MEK5, 41%; with MEK6, 0%. Besides, the “%Inh” value with MELK came out at 16%; in the experiment on MERTK, 0%; in the experiment on MET it was 3%; in the experiment on MINK, 29%; with MKK7, 13%; in the experiment on MKNK1 it was 5%. Further, the “%Inh” value turned out to be 29% with MKNK2 and 0% with MLCK.

With `O=C(Nc1ccc(Oc2ccc3nc(NC(=O)C4CC4)cn3n2)c(F)c1)c1cccn(-c2ccccc2)c1=O`, the “%Inh” value is given as 0% in the experiment with MAPKAPK5; 0% with MARK1; 0% with MARK2; 29% with MARK3; 0% with MARK4; 10% in the experiment on MAST1. Also, the “%Inh” value with MEK1 is 0%; in the experiment with MEK2 it was 25%; in the experiment with MEK3, 0%; in the experiment with MEK4, 0%; in the experiment on MEK5, 97%; with MEK6 it was 0%. In addition, the “%Inh” value in the experiment on MELK amounted to 18%; in the experiment with MERTK it was 96%; in the experiment on MINK, 0%; with MKK7 it was 0%; in the experiment on MKNK1, 20%; in the experiment with MKNK2 it was 92.5%. In addition, the “%Inh” value in the experiment on MLCK came to 0%.

`CN1CCN(CCNc2nc3cc(Oc4ccc(NC(=O)Nc5cc(C(F)(F)F)ccc5F)cc4)ccc3[nH]2)CC1.Cl.Cl` [GW768504]: the “%Inh” value in the experiment on MAPKAPK5 worked out at 0%; in the experiment with MARK1, 19%; in the experiment on MARK2, 0%; in the experiment with MARK3, 12%; in the experiment on MARK4, 32%; in the experiment with MAST1, 7%. For the same molecule, the “%Inh” value is listed as 0% with MEK1; 31% in the experiment with MEK2; 0% in the experiment with MEK3; 0% in the experiment on MEK4; 2% in the experiment on MEK5; 12% in the experiment on MEK6. Moreover, the “%Inh” value was 0% with MELK; 85% in the experiment with MERTK; 6% in the experiment on MET; 0% with MINK; 0% in the experiment on MKK7; 24% with MKNK1. Also, the “%Inh” value in the experiment on MKNK2 is 26%; in the experiment on MLCK, 0%.

Consider `COc1cc2c(Nc3ccc(NC(=O)c4ccccc4)cc3)ncnc2cc1OCCCN1CCOCC1` [GSK301329], for which the “%Inh” value with MAPKAPK5, in the experiment on MARK1, with MARK2, in the experiment with MARK3, in the experiment with MARK4 and in the experiment on MAST1 was 0% throughout. The “%Inh” value with MEK1 is on record as 86%; in the experiment with MEK2 it was 86%; with MEK3, 0%; in the experiment on MEK4, 5%; in the experiment with MEK5, 99.9%; in the experiment with MEK6, 0%. Moreover, the “%Inh” value is listed as 4% in the experiment on MELK; 65% in the experiment on MERTK; 50% in the experiment on MET; 17% with MINK; 0% with MKK7; 0% with MKNK1. Further, the “%Inh” value came out at 18% in the experiment with MKNK2 and 0% in the experiment on MLCK.

Turning to `CN(c1ccc2c(c1)nc(NCc1ccc(F)cc1)n2C)c1ccnc(Nc2ccc(CS(C)(=O)=O)cc2)n1.Cl` [GW813244], the “%Inh” value is given as 0% in the experiment with MAPKAPK5; 0% in the experiment on MARK1; 0% in the experiment with MARK2; 0% in the experiment on MARK3; 8% with MARK4; 19% in the experiment with MAST1. The “%Inh” value is listed as 14% with MEK1; 37% with MEK2; 27% in the experiment on MEK3; 40% in the experiment on MEK4; 97.9% with MEK5; 11% with MEK6. The “%Inh” value in the experiment on MELK is listed as 13%; in the experiment on MERTK, 77%; in the experiment on MET, 45%; with MINK, 9%; in the experiment with MKK7, 4%; with MKNK1, 0%. For the same molecule, the “%Inh” value in the experiment on MKNK2 and with MLCK was 0% throughout.

For the molecule `CC(=O)Nc1nc2cnc(Nc3cc(NC(=O)c4cccc(CC(C)(C)C#N)c4)ccc3C)nc2s1`, the “%Inh” value in the experiment on MAPKAPK5 was 14%; with MARK1, 8%; with MARK2 it was 3%; in the experiment on MARK3, 0%; in the experiment with MARK4 it was 8%; in the experiment with MAST1 it was 53%. Further, the “%Inh” value with MEK1 was found to be 6%; in the experiment on MEK2 it was 6%; in the experiment with MEK3, 0%; in the experiment with MEK4 it was 25%; with MEK5 it was 46%; in the experiment with MEK6 it was 0%. Besides, the “%Inh” value was determined as 8% in the experiment with MELK; 31% in the experiment on MERTK; 7% in the experiment with MET; 3% with MINK; 0% in the experiment with MKK7; 0% in the experiment on MKNK1. Further, the “%Inh” value in the experiment with MKNK2 was found to be 41%; with MLCK, 0%.

Turning to `O=C(NOCC1CC1)c1cc(Br)c(F)c(F)c1Nc1ccc(I)cc1Cl`, the “%Inh” value was found to be 0% in the experiment with MAPKAPK5; 0% with MARK1; 13% with MARK2; 0% with MARK3; 0% with MARK4; 0% in the experiment with MAST1. Further, the “%Inh” value with MEK1 amounted to 31%; in the experiment on MEK2, 58%; with MEK3 it was 15%; in the experiment with MEK4 it was 0%; with MEK5, 20%; with MEK6, 0%. The “%Inh” value worked out at 0% in the experiment with MELK; 0% with MERTK; 0% in the experiment with MET; 9% with MINK; 0% with MKK7; 10% with MKNK1. Besides, the “%Inh” value turned out to be 5% with MKNK2 and 0% in the experiment on MLCK.

As to `c1ccc(Oc2ccc(Nc3ccnc4ccc(-c5ccccn5)cc34)cc2)cc1` [GW407034], the “%Inh” value with MAPKAPK5 was 0%; in the experiment on MARK1, 0%; in the experiment with MARK2, 0%; with MARK3 it was 0%; in the experiment on MARK4, 0%; in the experiment with MAST1 it was 2%. Besides, the “%Inh” value in the experiment with MEK1 turned out to be 85%; with MEK2, 66%; in the experiment with MEK3, 0%; in the experiment with MEK4, 16%; in the experiment on MEK5, 99.9%; with MEK6, 0%. Besides, the “%Inh” value was determined as 0% in the experiment with MELK; 9% with MERTK; 16% with MET; 0% in the experiment on MINK; 0% in the experiment on MKK7; 0% with MKNK1. Further, the figures for the “%Inh” value in the experiment on MKNK2 and in the experiment with MLCK were 17% and 13%, respectively.
